The record followed here is PubChem BioAssay (NCI).

Among the test systems are T-47D breast; BT-549 breast; MDA-MB-435 melanoma; SW-620 colon; MCF7 breast; HCT-116 colon; HCC-2998 colon; KM12 colon.
Assay in all cases: NCI-60 one-dose screen, 48 h (100 = growth as untreated, 0 = no growth, -100 = all killed)
Holding throughout (details): 10 µM unless noted

The structures appear in SMILES notation. The panel holds about 83,000 compounds, 20% with a hit somewhere; the sample as a whole holds those more often.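 The endpoint reported here, percent growth, reads 100 for growth as untreated, 0 for no net growth and -100 for all cells dead.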 Values without a mark were called inactive. The source made the active and inactive calls. The calls were made as follows: active = growth percent below 10; inactive = the rest.

As to `CN1C=CN(Cc2ccc(-c3ccccn3)nc2)[CH-]1.CN1C=CN(Cc2ccc(-c3ccccn3)nc2)[CH-]1.[Au+3]`, the growth with T-47D breast is 40.2%; in the assay with BT-549 breast, 31.1%; with MDA-MB-435 melanoma it was 30.6%; in the assay with SW-620 colon, 36.2%; in the assay on MCF7 breast it was 9.07% (active); in the assay with HCT-116 colon, 1.98% (active). The growth was 25.3% with HCC-2998 colon and 24.9% in the assay with KM12 colon.

With `C=CCn1c2ccccc2c2c3c(c4c5ccccc5n(CC=C)c4c21)C(=O)N(O)C3=O`, the growth in the assay with T-47D breast was 13%; with BT-549 breast it was 45%; in the assay with MDA-MB-435 melanoma, 42.7%; with SW-620 colon it was 54.9%; in the assay on MCF7 breast, 13%; with HCT-116 colon it was 22.3%. Further, the growth with HCC-2998 colon was 36.5%; with KM12 colon, 26.4%.

Take `COc1cc(Nc2ncccc2C(=O)NCc2cn(Cc3cccc(Oc4ccccc4)c3)nn2)cc(OC)c1`: the growth in the assay with T-47D breast was 50.3%; in the assay on BT-549 breast, 43.8%; in the assay on MDA-MB-435 melanoma, -15.3% (active); in the assay on SW-620 colon, 31.4%; with MCF7 breast it was 18.3%; with HCT-116 colon, 19.5%. The results for the growth with HCC-2998 colon and in the assay on KM12 colon were 55% and 16.7%, respectively.

Regarding `CCn1c2ccccc2c2cc(NC(=O)Nc3ccc([N+](=O)[O-])cc3C)ccc21`, the growth in the assay on T-47D breast is 29.3%; with BT-549 breast, 79.2%; in the assay with MDA-MB-435 melanoma, 17.4%; in the assay with SW-620 colon it was 51.9%; with MCF7 breast, 35.7%; in the assay with HCT-116 colon it was 31.6%. The growth in the assay with HCC-2998 colon was 10.5%; with KM12 colon, 26.5%.

`CN(C)c1oc(C2OC2c2ccccc2)nc1C#N` (configuration not stated): the growth is 89.5% in the assay on T-47D breast; 95.6% in the assay on BT-549 breast; 101% in the assay on MDA-MB-435 melanoma; 94.3% in the assay with SW-620 colon; 90.5% in the assay on MCF7 breast; 90.2% in the assay on HCT-116 colon. For the same compound, the figures for the growth with HCC-2998 colon and in the assay on KM12 colon were 97.3% and 103%, respectively.

`COc1ccc(C2CC(c3ccc(OC)cc3OC)=NN2c2ccc(S(N)(=O)=O)cc2)cc1` (configuration not stated): the growth was 63.9% in the assay with T-47D breast; 76.7% in the assay on BT-549 breast; 103% in the assay with MDA-MB-435 melanoma; 101% in the assay on SW-620 colon; 86% in the assay with MCF7 breast; 62.8% in the assay on HCT-116 colon. Besides, the growth was 121% in the assay on HCC-2998 colon and 86.4% in the assay with KM12 colon.

As to `CCOC(=O)NNC(=S)Nc1ccccc1`, the growth in the assay on T-47D breast is 113%; in the assay on BT-549 breast it was 103%; in the assay with MDA-MB-435 melanoma, 94.9%; with SW-620 colon, 110%; with MCF7 breast, 100%; in the assay with HCT-116 colon, 104%. The growth in the assay with HCC-2998 colon was 117%; in the assay with KM12 colon, 106%.

As for `CCCCCCCCCCCCNC(=O)[C@H]1CSC(c2ccsc2)N1` (some centres not stated), the growth with T-47D breast was -41.2% (active); in the assay on BT-549 breast, -67.6% (active); in the assay with MDA-MB-435 melanoma, -98.1% (active); with SW-620 colon, -75.9% (active); in the assay on MCF7 breast it was -67.5% (active); in the assay on HCT-116 colon it was -48.3% (active). The growth in the assay on HCC-2998 colon is 11%; in the assay with KM12 colon it was -92.7% (active).

For `Cc1ccc2ccccc2c1C[n+]1ccccc1`, the growth in the assay with T-47D breast is 109%; in the assay on BT-549 breast, 79.8%; in the assay with MDA-MB-435 melanoma it was 102%; in the assay with SW-620 colon it was 99.7%; in the assay with MCF7 breast it was 93.9%; in the assay with HCT-116 colon, 101%. The growth in the assay with HCC-2998 colon was 95.2%; with KM12 colon, 87.8%.

In the case of `CN(CCCCN(C[C@H]1Cc2ncccc2CN1)[C@H]1CCCc2cccnc21)C1CCC(F)(F)CC1`, the growth with T-47D breast is 99.2%; in the assay on BT-549 breast, 85.8%; with MDA-MB-435 melanoma, 108%; in the assay on SW-620 colon, 98.7%; in the assay with MCF7 breast it was 83.7%; with HCT-116 colon it was 71.1%. In addition, the growth with HCC-2998 colon is 88.7%; with KM12 colon it was 88%.

As for `Cc1ccc(-c2cc3nc(-c4ccccc4)nc(C(Cl)Cl)n3n2)cc1`, the growth is -47.1% (active) with T-47D breast; 60.3% in the assay with BT-549 breast; -68.3% (active) in the assay with MDA-MB-435 melanoma; -48.2% (active) in the assay with SW-620 colon; -10.7% (active) in the assay with MCF7 breast; -87.6% (active) in the assay with HCT-116 colon. The growth was -90.6% (active) with HCC-2998 colon and -83.6% (active) with KM12 colon.

Consider `COc1cccc(CC(C)=C(c2ccc(OCCN3CCCCC3)cc2)c2ccc(OCCN3CCCCC3)cc2)c1`, for which the growth in the assay on T-47D breast was -42.4% (active); in the assay with BT-549 breast it was 44.6%; in the assay with MDA-MB-435 melanoma, -96.6% (active); in the assay with SW-620 colon, -71.2% (active); in the assay with MCF7 breast it was -81.4% (active); in the assay with HCT-116 colon, -64.7% (active). For the same compound, the results for the growth with HCC-2998 colon and with KM12 colon were -68.8% (active) and -30.9% (active), respectively.

For the compound `CCCCCCCCCCCCCCCCCCNC(=O)[C@H]1CSC(c2ccc(OC)cc2O)N1` (some centres not stated), the growth in the assay on T-47D breast is 60%; with BT-549 breast, 27.4%; with MDA-MB-435 melanoma, 25.4%; in the assay with SW-620 colon, 67.3%; with MCF7 breast, 23.7%; in the assay on HCT-116 colon, 39.3%. For the same compound, the growth in the assay with HCC-2998 colon was 76.7%; with KM12 colon, 27%.

Take `OCCCCCCNc1ncnc2cc(Cl)ccc12`: the growth in the assay with T-47D breast was 72%; with BT-549 breast, 87.1%; in the assay on MDA-MB-435 melanoma, 109%; with SW-620 colon it was 103%; in the assay on MCF7 breast, 97.8%; in the assay on HCT-116 colon it was 81.9%. The growth in the assay with HCC-2998 colon is 106%; in the assay on KM12 colon it was 99.7%.
